Drawing on PubChem BioAssay (EPA / NIEHS), this text covers AC50 and outcome for 40 molecules.

Structures are written as SMILES. Results filed as inconclusive are left out. Active and inactive are the calls of the source. Rule for the calls: active = hit-call score of the fitted dose curve at least 0.9, where 1 is the maximum; inconclusive = response in the unintended direction; inactive = score below 0.9.

Read-out in the assay: xenobiotic metabolism (CYP1A1), CYP1A1 (gene 1543)
Kind of assay: CLD_CYP1A1_6hr: CellzDirect (CLD) Gene Expression Assay for xenobiotic metabolism (CYP1A1) at 6 hours (AID 2283661).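 For AC50: potency for transcript induction above DMSO vehicle baseline.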 The procedure: CLD_6hr is a cell-based, multiplexed-readout assay that uses hepatocyte, a human liver primary cell, with measurements taken at 6 hours after chemical dosing in a 96-well plate.CLD_CYP1A1_6hr is one of 16 assay component(s) measured or calculated from the CLD_6hr assay. It is designed to make measurements of mRNA induction, a form of inducible reporter, as detected with chemiluminescence signals by Quantitative Nuclease Protection Assay (qNPA) technology.Data from the assay component CLD_CYP1A1_6hr was analyzed at the endpoint, CLD_CYP1A1_6hr, in the positive analysis fitting direction relative to DMSO as the negative control and baseline of activity. Using a type of inducible reporter, gain-of-signal activity can be used to understand changes in the reporter gene as they relate to the gene CYP1A1. Furthermore, this assay endpoint can be referred to as a primary readout. To generalize the intended target to other relatable targets, this assay endpoint is annotated to the cyp intended target family, where subfamily is xenobiotic metabolism.
Human hepatocyte cultures were treated daily for two consecutive days with fresh dosing solutions containing appropriate concentrations of the 320 ToxCast chemicals (chemical identities were blinded to CellzDirect and other ToxCast collaborators), vehicle control (0.2% DMSO), and positive control inducers as summarized in Table 1. Due to the large number of treatment groups and chemicals examined, the ToxCast chemicals were divided into two groups (spanning two independent cultures of hepatocytes from separate donor preparations (Hu778: ToxCast plates 1 and 2; Hu776: ToxCast plates 3 and 4). Each preparation of human hepatocyte cultures was treated with respective vehicle control, medium only control, set of six positive controls/reference chemicals for the five hepatic receptor pathways, and a subset of eight of the ToxCast chemicals (indoxacarb, pyrithiobac-sodium, norflurazon, cyhalofop-butyl, methomyl, thiram, acetochlor, and propiconazole). These replicate data, coupled with internal replicates designed within the blinded ToxCast chemical library, provided additional data to evaluate interindividual differences between hepatocyte preparations and their potential impact on chemical profiles.Cell morphology and integrity were evaluated using phase-contrast microscopy as an indicator of hepatocyte cell health (Tyson & Green, 1987). Cultures for each treatment group (i.e., media, vehicle [0.2% DMSO], positive control inducers [multiple concentrations], and the ToxCast chemicals [multiple concentrations]) were observed and cell morphology was assessed relative to vehicle control cultures at each harvest time point (0, 6, 24, or 48 h). […] Images were evaluated at the conclusion of the study to assess changes in cell integrity and account for the effects of chemical exposure on uncharacteristic changes in concentration-dependent gene expression profiles. The results from these determinations of apparent cytotoxicity were annotated (yes/no) alongside the corresponding qNPA data for reference.At the conclusion of each treatment period, hepatocyte cultures (96-well) were washed with 1 volume of HBSS, lysed by addition of 25 ul ArrayPlate lysis buffer (HTG, Tucson, AZ), and 70 ul/well of Denaturation Oil, denatured by incubation at 95C for 10 min, and frozen at approximately -70C until analysis by nuclease protection assay (qNPA) (Roberts et al., 2007). For qNPA analysis, cell lysates were thawed at 50C for approximately 30 min, qNPA probes were added, and samples were incubated at 95C for 10 min to begin the detection process by denaturing the target RNA, dissociating the duplexes and secondary structure hybridization. At the conclusion of the hybridization period, S1 nuclease reagent was added to each sample to digest all nonprotected nucleotides at 50C for 60-90 min. […]
What is called AC50 is the concentration at which the activity in the assay is half-maximal. For the molecule `CCCCC(CC)COC(=O)c1ccccc1C(=O)O` (stereo not given), the concentration at half-maximal activity (AC50) is 0.0637 µM (active).
Take `COC(=O)c1ccccc1S(=O)(=O)NC(=O)Nc1nc(OC(F)F)cc(OC(F)F)n1`: the outcome was inactive.
In the case of `COC(=O)CSc1cc(N=c2sc(=O)n3n2CCCC3)c(F)cc1Cl`, the half-maximal activity concentration (AC50) was 2.66 µM (active).
With `COC(=O)c1ccc(CNS(C)(=O)=O)cc1S(=O)(=O)NC(=O)Nc1nc(OC)cc(OC)n1`, the call was inactive.
Same read-out and setting: the entry for `CCOC(=O)C(C)Oc1ccc(Oc2nc3ccc(Cl)cc3o2)cc1` (stereo not given) is “inactive”.
Take `COC(=O)c1c(Cl)nn(C)c1S(=O)(=O)NC(=O)Nc1nc(OC)cc(OC)n1`: the AC50 is 0.696 µM (active).
Same read-out and setting: with `CCCCCOC(=O)COc1cc(N2C(=O)C3=C(CCCC3)C2=O)c(F)cc1Cl` the figure was 20 µM (active); with `CN(C)C(=O)Nc1ccc(Cl)c(Cl)c1`, 3.97 µM (active).
The same measure, in the same setting: with `CCOC(=O)[C@H](C)Oc1ccc(Oc2nc3ccc(Cl)cc3o2)cc1` the figure was 3.97 µM (active).
Turning to `CCCN(CCC)c1c([N+](=O)[O-])cc(C(F)(F)F)c(N)c1[N+](=O)[O-]`, the AC50 was 3 µM (active).
Still for that read-out and setting: with `COC(=O)c1cccc(C)c1S(=O)(=O)NC(=O)Nc1nc(OCC(F)(F)F)nc(N(C)C)n1` the figure was 5.2 µM (active); with `O=C(Nc1ccc([N+](=O)[O-])cc1Cl)c1cc(Cl)ccc1O`, 0.218 µM (active).
As to `CCC(C)OC(=O)N1CCCCC1CCO` (stereo not given), the molecule was called inactive.
For the molecule `CCCCCCC(C)OC(=O)COc1nc(F)c(Cl)c(N)c1Cl` (stereo not given), the call was inactive.
Same read-out and setting: the entry for `CC1(C)C(C=C(Cl)Cl)C1C(=O)OCc1cccc(Oc2ccccc2)c1` (stereo not given) is “inactive”; for `CCOC(=O)COc1cc(-n2ncc(C(F)(F)F)c(C)c2=O)c(F)cc1Cl` it is “inactive”; for `CCN(CC)C(=O)c1cccc(C)c1` it is “inactive”.
The same measure, in the same setting: with `CCC(O)=C1C(=O)CC(C(=O)O)CC1=O` (stereo not given) the entry was “inactive”.
For `CC(C)(c1ccc(O)cc1)c1ccc(O)cc1`, the AC50 is 0.00719 µM (active).
`COc1c(Cl)ccc(Cl)c1C(=O)O`: the call was inactive.
`C=CCOC(Cn1ccnc1)c1ccc(Cl)cc1Cl` (stereo not given): the AC50 was 0.0861 µM (active).
The same measure, in the same setting: with `c1ccc2[nH]c(-c3cscn3)nc2c1` the figure was 3.15 µM (active).
For the molecule `CCOC(=O)NCCOc1ccc(Oc2ccccc2)cc1`, the molecule was called inactive.
`N#CSCSc1nc2ccccc2s1`: the call was inactive.
On to `O=C(O)C1(C(=O)Nc2ccc(Cl)cc2Cl)CC1`, for which the call was inactive.
On the same count and under the same terms, with `COc1nc(C)nc(NC(=O)NS(=O)(=O)c2ccccc2OCCCl)n1` the entry was “inactive”.
Regarding `CCN(Cc1c(F)cccc1Cl)c1c([N+](=O)[O-])cc(C(F)(F)F)cc1[N+](=O)[O-]`, the AC50 is 1.9 µM (active).
The same measure, in the same setting: the figure for `CCCCOC(=O)[C@@H](C)Oc1ccc(Oc2ccc(C(F)(F)F)cn2)cc1` is 20 µM (active); for `CCCCC(CC)CN1C(=O)C2C3C=CC(C3)C2C1=O` (stereo not given) it is 6.62 µM (active); for `CCCCOCCOCCOCc1cc2c(cc1CCC)OCO2` it is 4.17 µM (active).
Same read-out and setting: the figure for `Oc1ccc(C(c2ccc(O)cc2)C(Cl)(Cl)Cl)cc1` is 0.0522 µM (active).
As for `COC(=O)c1ccccc1C(=O)O`, the molecule was called inactive.
The same measure, in the same setting: the entry for `CCSC(=O)N(CC(C)C)CC(C)C` is “inactive”; for `CCCN(CCC)C(=O)SCC` it is “inactive”.
Regarding `CSC(=O)c1cccc2nnsc12`, the concentration at half-maximal activity (AC50) is 20 µM (active).
Still for that read-out and setting: the figure for `c1ccc(Nc2ccccc2)cc1` is 3.97 µM (active).
On to `S=C(S)NCCNC(=S)S.[Mn+2].[S-]C([S-])=NCCN=C([S-])[S-].[Zn+2]`, for which the concentration at half-maximal activity (AC50) is 1.45 µM (active).
For the molecule `CCNc1nc(N)nc(Cl)n1`, the call was inactive.
For the molecule `CC(C)(C)[C@@H](O)[C@@H](Cc1ccc(Cl)cc1)n1cncn1`, the AC50 was 1.9 µM (active).
For the molecule `CCCCOC(=O)C(C)Oc1ccc(Oc2ccc(C(F)(F)F)cn2)cc1` (stereo not given), the call was inactive.
